Screen size: about 85,000 compounds; about 440 (0.52%) showed an effect of 50% or more. This excerpt belongs to a sample that is enriched for strong results.
Assay: In vitro enzyme assay to detect hydrolysis of chlorophenol red-beta-D-[…] directly proportional to the number of Toxoplasma stably expressing beta-galactosidase
Format: functional, organism-based, Toxoplasma gondii
Design: scale not given: in the data most compounds retested in dose-response had high values

| Compound | Percent Effect (50 µM) [%] | Percent Effect (10 µM) [%] |
| --- | --- | --- |
| CN(C)C(=O)CNC(CC(F)(F)F)c1ccc(Cl)cc1 (stereo unspecified) | – | 0.885 |
| O=C(NCCCN1CCCCC1)c1ccc(-n2ccc3ccccc32)s1 | – | 79.49 |
| COc1c(C(=O)N2CCOCC2)cnc2c1c(C)nn2C | – | -14.92 |
| Cc1cc(NC(=O)COC(=O)c2cccc(F)c2)[nH]n1 | 3.257 | – |
| COc1ncccc1C(=O)NCC(=O)N1CCCC1 | -2.429 | – |
| CC(NC(=O)NCCCN1CCCC1=O)c1ccco1 (stereo unspecified) | -1.872 | – |
| Cc1ccoc1C(=O)NC1CCN(Cc2ccccc2C#N)CC1 | – | -1.883 |
| N#Cc1ccc(CN2CCCC2=O)cc1 | 8.336 | – |
| CCN1CCN(S(=O)(=O)c2c(F)cccc2F)CC1 | -8.353 | – |
| CCC(C)Oc1ccc(CNCCNS(C)(=O)=O)cc1Cl (stereo unspecified) | – | 19.69 |
| O=C(O)C(F)(F)F.O=C1COC2(CCN(Cc3nccs3)CC2)CN1c1ccccc1 | – | -19.73 |
| CC1CCCN(CCCN)C1 (stereo unspecified) | 8.539 | – |
| CCOc1c(OC)cc(CN)cc1OC | -2.331 | – |
| NCC(C(=O)N1CCC2(CCC2)C1)c1ccccc1 (stereo unspecified) | 20.55 | – |
| COc1ccnc(N2CC[S+]([O-])CC2)n1 | -6.202 | – |
| CN(C)CC1CN(Cc2nc(-c3ccccn3)no2)CCO1 (stereo unspecified) | – | 86.82 |
| CC(=O)NCCNC(=O)CC(C)C1CCCCC1 (stereo unspecified) | -13.76 | – |
| CCOCCNc1nc(-c2ccncc2)nc2c1CCNCC2 | – | -6.442 |
| Cc1nc(C2(O)CCCNCC2)sc1CCOc1ccccc1.Cl (stereo unspecified) | – | -8.75 |
| CC1(c2ccccc2)CCCN(Cc2cncn2C2CC2)C1 (stereo unspecified) | – | 20.67 |
| CC(NC(=O)NCCCN1CCCC1=O)c1nncn1C (stereo unspecified) | – | 85.8 |
| COC(=O)C(C)SCc1noc(C2CC2)n1 (stereo unspecified) | 1.688 | – |
| OC1CCN(c2ccnc(NCCc3ccccc3Cl)n2)C1 (stereo unspecified) | – | 73.82 |
| Cc1csc(N2CCN(C(=O)c3ccc(C)s3)CC2)n1 | – | -15.38 |

| Compound | Percent Effect (50 µM) [%] | Percent Effect (10 µM) [%] |
| --- | --- | --- |
| NCc1cnn(-c2ccc(F)cc2)c1 | 4.484 | – |
| Cc1cc(C(=O)O)cc(S(=O)(=O)Nc2ccc3c(c2)OCCO3)c1C | – | -2.504 |
| CCc1nnc(Nc2cc(C)nc(C3CCN(c4cnccn4)C3)n2)s1 (stereo unspecified) | – | 9.302 |
| Cc1cc(NC(=O)COc2ccc3c(c2)OCO3)no1 | 15.18 | – |
| O=C(CN1CCn2ccnc2C1)NC1CCS(=O)(=O)C1 (stereo unspecified) | 6.953 | – |
| Cc1cc(CCC(=O)NCCC(N)=O)ccc1Br | -2.096 | – |
| OC1CCN(c2ccnc(NCCc3ccccc3Cl)n2)CC1 | – | -8.745 |
| NC1CCN(C(=O)C2(c3cccc(F)c3)CC2)CC1 | 89.65 | – |
| CCNC(=O)C1CN(C(=O)C(O)c2ccc(Br)cc2)C1 (stereo unspecified) | -1.346 | – |
| CN(C)c1nc(N)nc(CN2CCCC2c2cccs2)n1 (stereo unspecified) | – | 12.16 |
| CCn1cc(CN(C)S(=O)(=O)c2ccccc2)cn1 | – | 61.21 |
| CCN(Cc1c(F)cccc1Cl)c1cc(C2CCNCC2)nc(C)n1 | – | 79.97 |
| COCCn1ccnc1CN(C)[C@H]1COC[C@@H]1O | -5.172 | – |
| Cc1n[nH]c(C)c1C(NC(N)=O)c1ccccc1 (stereo unspecified) | 2.289 | – |
| COc1ccc(CN2CCCNCC2)cc1 | 13.71 | – |
| Cc1ccc(C(=O)Nc2nc(C)no2)cc1 | – | 2.71 |
| COCCNc1nnc(-c2ccc(C)nc2)s1 | – | 91.21 |
| CN(C)C1CCN(C(=O)CN(C)S(C)(=O)=O)CC1 | -9.436 | – |
| NC(=O)CCN1C(=O)CCC1=O | 1.954 | – |
| CC(=O)c1c(C)cccc1NCC(=O)N(C)C | -19.59 | – |
| NCc1ccnc(OCC2CC2)c1 | 3.263 | – |
| CCn1nc(C)c2nc(C(C)C)nc(NC)c21 | – | 39.93 |
| CC(C)(C)CC1CCCN1S(N)(=O)=O (stereo unspecified) | -15.84 | – |
| COc1cccc(CNCC2CN(C)CCO2)c1 (stereo unspecified) | – | -20.59 |

| Compound | Percent Effect (50 µM) [%] | Percent Effect (10 µM) [%] |
| --- | --- | --- |
| Cc1ccc(CN2CCCn3c(nc(Cn4ccnc4)cc3=O)C2)o1 | – | 95.97 |
| CNCC(=O)Nc1ccccc1OC | 7.8 | – |
| O=C(NCCC1=CCCCC1)c1cc(-c2ccc(O)cc2)n[nH]1 | – | 74.79 |
| COc1ccc(C(=O)Nc2c(C(=O)N(C)C)nn(C)c2C)cc1 | – | 52.86 |
| COCCN(CCOC)CC(=O)N(C)C | 56.58 | – |
| CCn1cc(NC(=O)c2cc(C)nc(N3CCOCC3)n2)cn1 | – | 48.82 |
| CCN(Cc1ccncc1)c1cc(C2CCNCC2)nc(C)n1 | – | 30.82 |
| COCC(=O)Nc1ccnn1-c1ccc(Cl)cc1 | – | 75.67 |
| Cc1ccc(Oc2cc(F)ccc2O[C@@H]2CCC[C@@H](N)[C@H]2O)cc1 | – | 82.52 |
| CCc1nc2ccccc2c(=O)n1CC1(O)CCN(C(=O)COC)CC1.Cl | – | 54.94 |
| CN(Cc1ccccc1)C1(CN)CCC1 | -8.467 | – |
| O=C(CN1CCCC(c2noc(C3CC3)n2)C1)N1CCCC1 (stereo unspecified) | – | 4.609 |
| NCCNC(=O)c1ccc(-c2ccc(Cl)cc2)s1 | 89.1 | – |
| CCN1CCCC1CNS(=O)(=O)CCCC#N (stereo unspecified) | -20.61 | – |
| Cc1noc(C)c1C(=O)N(C)C1CCS(=O)(=O)C1 (stereo unspecified) | -15.63 | – |
| CC(C)c1cc(NC(=O)c2ccc(C(=O)NC(C)(C)C)cc2)[nH]n1 | – | 9.105 |
| O=C(Nc1cccnc1)NC1CCN(c2ccccc2OC(F)F)C1 (stereo unspecified) | – | -3.215 |
| Cc1n[nH]cc1CNCCNc1ncc(Cl)cc1Cl | 5.335 | – |
| OC1(Cc2ccccc2F)CCNC1 (stereo unspecified) | 78.69 | – |
| Cc1ccccc1OCCC(=O)OC(C)C(=O)Nc1sccc1C(N)=O (stereo unspecified) | – | -4.306 |
| CCCc1cc(=O)[nH]c(-n2nc(-c3cccs3)cc2N)n1 | – | 36.6 |
| Cc1cc(=O)n(CC(=O)Nc2ccc(Cl)cc2)nc1C | – | 3.812 |
| CCC(=O)NC1CCN(C(=O)c2ccco2)CC1 | -8.488 | – |
| COCCNc1nc(-c2ccc(S(N)(=O)=O)cc2)cs1 | 33.23 | – |

| Compound | Percent Effect (50 µM) [%] | Percent Effect (10 µM) [%] |
| --- | --- | --- |
| N#Cc1cccnc1NCC1COc2ccccc2O1 (stereo unspecified) | -5.408 | – |
| COc1ncccc1CNc1snc(Cl)c1C#N | – | 29.55 |
| CCCOc1cccc(NCC(=O)N2CCNC2=O)c1 | 1.752 | – |
| CCCn1nc(C)cc1NC(=O)N1CCCC(C#N)C1 (stereo unspecified) | -0.4936 | – |
| CCC(C)Oc1ccc(CNCCc2c[nH]cn2)cc1Cl (stereo unspecified) | – | 81.15 |
| N#CCCNC(=O)CN1CCCCCC1 | -10.45 | – |
| Cc1ccc(OCCNC(=O)CN2CSCC2=O)cc1 | -3.002 | – |
| Cc1n[nH]cc1CNCc1nccs1 | -5.718 | – |
| CC(Nc1ncnc2c1cnn2C)c1ccncc1 (stereo unspecified) | 10.45 | – |
| Oc1cc(CCC2CCCCN2)cc(-c2ccncc2)c1 (stereo unspecified) | – | -0.7663 |
| Cc1noc(C)c1CN1CCCC(CS(C)(=O)=O)C1 (stereo unspecified) | -9.047 | – |
| COCC1CCCCN1Cc1nc(-c2ccoc2)oc1C (stereo unspecified) | – | 1.217 |
| O=C(c1ccc(Br)cn1)N1CCC(n2ccnn2)CC1 | 0.6699 | – |
| Cn1ncc(C(=O)N2CCOCC2)c1Cl | – | 29.02 |
| CS(=O)(=O)c1ccc(-c2cc(O)cc(CCC3CCCCN3)c2)cc1 (stereo unspecified) | – | 50.66 |
| NCC(O)c1ccncc1 (stereo unspecified) | 1.266 | – |
| CCC(C)CS(=O)(=O)Nc1ccc(F)c(C(N)=O)c1 (stereo unspecified) | 12.83 | – |
| CCS(=O)(=O)Nc1ccccc1F | 6.561 | – |
| COC(=O)c1[nH]cc(-c2ccccc2)c1N | 60.81 | – |
| CCC(=O)c1cccc(OC)n1 | 98.31 | – |
| COC[C@@H]1CCC[C@@]12CN(Cc1ccco1)CCO2.O=C(O)C(F)(F)F | – | -11.03 |
| CCCc1nc(NCCCn2cccn2)c2c(n1)c(C)nn2CC | – | 20.81 |
| CCCc1noc(COc2nc(C)no2)n1 | 3.348 | – |
| CCN(C)C(=O)CNc1ccccc1S(=O)(=O)CC | -2.619 | – |

| Compound | Percent Effect (50 µM) [%] | Percent Effect (10 µM) [%] |
| --- | --- | --- |
| CCCc1nc2c(c(C)c(C)n2Cc2cccnc2)c(N)c1CC | – | 33.67 |
| CC(C)(CO)NCC(O)c1cccc(F)c1 (stereo unspecified) | 95.56 | – |
| CN(C)S(=O)(=O)NC(c1ccccc1)c1ccccc1 | 10.19 | – |
| CCCn1nc2c(cc1=O)CN(c1ncnc3ccsc13)CC2 | – | -2.045 |
| CS(=O)(=O)C1CCCCN(C(=O)CC2CCSCC2)C1 (stereo unspecified) | -13.3 | – |
| CCCc1cc(=O)[nH]c(C(C)(N)CC)n1 (stereo unspecified) | 0.6774 | – |
| CCC(C)(CC)NC(=O)Nc1cnn(CCOC)c1 | -4.406 | – |
| O=C(NCCc1ccccn1)Nc1cn[nH]c1 | -7.115 | – |
| CC(C)Nc1oc(-c2ccc(S(=O)(=O)N(C)C)o2)nc1C#N | – | -12.9 |
| Cn1nccc1CCC(=O)NCCN1CCCC1 | 10.39 | – |
| CCOCCCNC(=O)c1nnn(Cc2ccccc2)c1OC | – | 43.16 |
| CCc1ccc(CN(CCO)Cc2nccn2C)nc1 | 67.1 | – |
| CC(NC(=O)c1ccc(Br)cc1)C(=O)N1CCOCC1 (stereo unspecified) | -8.67 | – |
| CSc1cccc(F)c1CN | 2.771 | – |
| Cc1nn(C)c(C)c1CN(C)C(=O)c1cc(NC(=O)C2CC2)n(C)n1 | – | 51.38 |
| Cc1ccc(F)cc1S(=O)(=O)N1CCN[C@H](C)C1 | -0.3006 | – |
| CN(Cc1ccccc1)C1(C(=O)NC(C)(C)CO)Cc2ccccc2C1 | – | -3.718 |
| c1coc(CN2CCn3c(CN4CCOCC4)nnc3C2)c1 | – | 4.961 |
| CC(C)c1cc(NC(=O)c2cccnc2)[nH]n1 | – | 41.77 |
| CCC(C#N)NC(=O)c1cnc(OC(C)C)c(Cl)c1 (stereo unspecified) | 77.34 | – |
